# Results: the supplement of paper PMC11732987, “Enantioselective OTUD7B fragment discovery through chemoproteomics screening and high-throughput optimisation” (Communications Chemistry, 2025)
# Compound: ClCC(=O)N1CCC(CC#N)C1
# Test: log2 ratio of Biotin-Ahx-Ub-VS probe labelling (compound/DMSO); higher = less target engagement, active = hit call of the paper (q ≤ 0.05, log2 ratio ≤ -1)
# Details: compound concentration: 50uM; treatment time: 3 h
# Method: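 Round 2 competitive ABPP in HEK293T lysate. Purified HTC-D2B compounds were tested at 50 and 200 µM for 3 h, followed by Biotin-Ahx-Ub-VS enrichment and diaPASEF LC-MS/MS. Values are the average log2 ratio (compound/DMSO) from an unpaired t-test (n=3 treated, n=26 DMSO).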
# Chain of UniProt Q5T2D3 (Q5T2D3 whole entry): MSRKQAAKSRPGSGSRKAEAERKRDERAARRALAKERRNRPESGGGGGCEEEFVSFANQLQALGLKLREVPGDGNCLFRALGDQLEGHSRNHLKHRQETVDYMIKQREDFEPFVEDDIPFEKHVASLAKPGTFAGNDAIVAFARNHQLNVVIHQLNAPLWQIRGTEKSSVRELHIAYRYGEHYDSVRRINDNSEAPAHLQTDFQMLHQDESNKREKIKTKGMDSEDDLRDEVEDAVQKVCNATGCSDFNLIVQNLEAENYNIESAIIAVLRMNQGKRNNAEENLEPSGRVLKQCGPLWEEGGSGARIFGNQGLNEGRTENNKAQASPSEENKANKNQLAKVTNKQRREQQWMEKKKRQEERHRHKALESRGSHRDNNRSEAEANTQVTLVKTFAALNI
# Chain of UniProt Q8TE49 (Q8TE49 whole entry): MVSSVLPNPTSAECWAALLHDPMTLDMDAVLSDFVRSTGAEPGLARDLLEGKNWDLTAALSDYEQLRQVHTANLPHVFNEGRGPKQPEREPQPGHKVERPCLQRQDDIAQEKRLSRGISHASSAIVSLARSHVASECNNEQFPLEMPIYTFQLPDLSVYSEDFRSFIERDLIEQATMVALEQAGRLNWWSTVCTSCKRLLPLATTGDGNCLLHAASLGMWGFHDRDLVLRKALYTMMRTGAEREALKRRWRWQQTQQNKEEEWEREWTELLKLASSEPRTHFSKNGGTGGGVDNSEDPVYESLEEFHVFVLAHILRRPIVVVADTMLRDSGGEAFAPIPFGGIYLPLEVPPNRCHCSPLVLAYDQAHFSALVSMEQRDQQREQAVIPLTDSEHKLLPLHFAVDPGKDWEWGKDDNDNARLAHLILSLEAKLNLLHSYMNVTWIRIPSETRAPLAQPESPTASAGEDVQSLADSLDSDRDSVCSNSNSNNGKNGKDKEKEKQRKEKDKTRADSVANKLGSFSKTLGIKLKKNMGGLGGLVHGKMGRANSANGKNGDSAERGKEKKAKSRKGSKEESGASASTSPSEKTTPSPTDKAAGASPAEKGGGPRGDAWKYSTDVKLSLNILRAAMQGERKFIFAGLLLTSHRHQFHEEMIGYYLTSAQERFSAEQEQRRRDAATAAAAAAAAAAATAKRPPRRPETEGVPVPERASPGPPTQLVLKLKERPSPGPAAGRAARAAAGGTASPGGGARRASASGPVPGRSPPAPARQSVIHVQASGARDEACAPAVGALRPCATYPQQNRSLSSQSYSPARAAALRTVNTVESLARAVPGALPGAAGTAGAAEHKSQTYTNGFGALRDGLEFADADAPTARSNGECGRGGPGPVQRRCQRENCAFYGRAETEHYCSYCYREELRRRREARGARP
# Chain of UniProt Q93009 (Q93009 whole entry, looked up): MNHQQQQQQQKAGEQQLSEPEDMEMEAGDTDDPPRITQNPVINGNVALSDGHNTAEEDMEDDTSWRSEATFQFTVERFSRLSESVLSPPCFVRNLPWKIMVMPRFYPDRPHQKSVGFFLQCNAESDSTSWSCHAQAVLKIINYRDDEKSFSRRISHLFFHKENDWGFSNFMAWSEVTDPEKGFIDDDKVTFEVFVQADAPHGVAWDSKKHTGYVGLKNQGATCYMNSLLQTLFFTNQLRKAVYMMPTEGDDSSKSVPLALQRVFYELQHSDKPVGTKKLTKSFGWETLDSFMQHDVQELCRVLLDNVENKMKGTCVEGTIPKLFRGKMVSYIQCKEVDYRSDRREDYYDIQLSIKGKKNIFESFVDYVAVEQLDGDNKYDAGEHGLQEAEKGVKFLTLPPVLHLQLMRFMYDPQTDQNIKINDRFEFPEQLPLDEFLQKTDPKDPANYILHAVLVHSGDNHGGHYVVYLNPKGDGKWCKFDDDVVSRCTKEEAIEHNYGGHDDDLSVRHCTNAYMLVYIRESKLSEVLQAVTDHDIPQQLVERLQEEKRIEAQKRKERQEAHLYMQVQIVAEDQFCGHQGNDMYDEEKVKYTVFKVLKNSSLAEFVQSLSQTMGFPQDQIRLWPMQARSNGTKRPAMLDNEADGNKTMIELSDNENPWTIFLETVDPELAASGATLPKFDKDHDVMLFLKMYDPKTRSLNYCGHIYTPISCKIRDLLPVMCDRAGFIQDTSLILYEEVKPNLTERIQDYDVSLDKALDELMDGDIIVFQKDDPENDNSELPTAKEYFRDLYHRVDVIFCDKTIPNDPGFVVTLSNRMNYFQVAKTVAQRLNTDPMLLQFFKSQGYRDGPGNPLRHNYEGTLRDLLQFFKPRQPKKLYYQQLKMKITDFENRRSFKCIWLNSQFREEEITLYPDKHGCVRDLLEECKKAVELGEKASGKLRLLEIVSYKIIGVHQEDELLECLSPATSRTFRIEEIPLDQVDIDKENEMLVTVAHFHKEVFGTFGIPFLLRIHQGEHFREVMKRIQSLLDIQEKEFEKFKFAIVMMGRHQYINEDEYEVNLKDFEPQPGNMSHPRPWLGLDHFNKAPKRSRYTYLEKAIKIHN
# Chain of UniProt Q6GQQ9 (Q6GQQ9 whole entry): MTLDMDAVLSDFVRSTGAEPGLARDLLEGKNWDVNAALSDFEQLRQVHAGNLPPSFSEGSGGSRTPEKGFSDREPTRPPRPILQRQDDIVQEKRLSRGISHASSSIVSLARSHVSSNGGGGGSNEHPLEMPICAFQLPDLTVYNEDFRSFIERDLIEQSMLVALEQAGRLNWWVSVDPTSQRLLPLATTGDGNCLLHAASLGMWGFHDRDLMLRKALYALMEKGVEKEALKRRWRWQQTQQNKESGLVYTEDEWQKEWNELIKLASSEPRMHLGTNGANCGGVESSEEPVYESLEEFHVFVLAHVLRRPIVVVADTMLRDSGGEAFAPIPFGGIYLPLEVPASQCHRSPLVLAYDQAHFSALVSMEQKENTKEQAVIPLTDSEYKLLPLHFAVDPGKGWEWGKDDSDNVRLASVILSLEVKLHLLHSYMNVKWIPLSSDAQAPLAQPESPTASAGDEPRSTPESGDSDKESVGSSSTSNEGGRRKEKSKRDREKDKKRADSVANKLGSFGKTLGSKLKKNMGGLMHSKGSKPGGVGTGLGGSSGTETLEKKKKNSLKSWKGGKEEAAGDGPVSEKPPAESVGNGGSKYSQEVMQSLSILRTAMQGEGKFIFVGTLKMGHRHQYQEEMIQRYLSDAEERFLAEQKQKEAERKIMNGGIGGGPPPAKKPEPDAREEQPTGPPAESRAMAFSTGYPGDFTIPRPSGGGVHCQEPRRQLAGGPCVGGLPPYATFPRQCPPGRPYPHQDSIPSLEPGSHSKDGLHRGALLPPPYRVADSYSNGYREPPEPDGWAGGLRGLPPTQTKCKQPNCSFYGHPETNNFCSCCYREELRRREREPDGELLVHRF
# Chain of UniProt P51665 (P51665 whole entry): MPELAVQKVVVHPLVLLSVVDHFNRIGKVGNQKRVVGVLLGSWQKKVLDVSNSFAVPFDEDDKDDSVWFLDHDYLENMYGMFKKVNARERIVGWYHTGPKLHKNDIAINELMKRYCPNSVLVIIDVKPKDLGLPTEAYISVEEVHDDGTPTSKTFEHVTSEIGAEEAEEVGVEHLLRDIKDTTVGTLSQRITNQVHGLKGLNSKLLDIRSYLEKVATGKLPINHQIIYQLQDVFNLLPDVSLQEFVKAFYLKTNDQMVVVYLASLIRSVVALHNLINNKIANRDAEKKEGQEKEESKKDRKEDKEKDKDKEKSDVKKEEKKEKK
# Chain of UniProt P62068 (P62068 whole entry): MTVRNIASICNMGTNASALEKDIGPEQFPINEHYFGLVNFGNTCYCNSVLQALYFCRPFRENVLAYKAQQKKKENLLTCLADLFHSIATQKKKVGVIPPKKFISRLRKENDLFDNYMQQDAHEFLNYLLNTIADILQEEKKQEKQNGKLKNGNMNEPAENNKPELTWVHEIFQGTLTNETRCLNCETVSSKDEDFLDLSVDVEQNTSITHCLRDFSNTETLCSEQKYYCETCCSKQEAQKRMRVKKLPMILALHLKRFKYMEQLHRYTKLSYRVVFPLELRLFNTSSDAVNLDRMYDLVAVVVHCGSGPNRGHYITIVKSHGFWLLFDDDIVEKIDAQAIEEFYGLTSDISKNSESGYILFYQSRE
# Chain of UniProt O00487 (O00487 whole entry): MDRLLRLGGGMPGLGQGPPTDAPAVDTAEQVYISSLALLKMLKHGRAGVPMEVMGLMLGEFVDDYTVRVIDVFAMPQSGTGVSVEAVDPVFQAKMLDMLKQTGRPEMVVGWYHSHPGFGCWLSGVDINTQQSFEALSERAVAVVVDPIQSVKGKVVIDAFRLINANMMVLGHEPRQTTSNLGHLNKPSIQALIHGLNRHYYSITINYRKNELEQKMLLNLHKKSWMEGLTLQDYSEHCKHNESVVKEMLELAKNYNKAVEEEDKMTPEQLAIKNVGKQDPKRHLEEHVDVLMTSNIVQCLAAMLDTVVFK
# Chain of UniProt O00303 (O00303 whole entry): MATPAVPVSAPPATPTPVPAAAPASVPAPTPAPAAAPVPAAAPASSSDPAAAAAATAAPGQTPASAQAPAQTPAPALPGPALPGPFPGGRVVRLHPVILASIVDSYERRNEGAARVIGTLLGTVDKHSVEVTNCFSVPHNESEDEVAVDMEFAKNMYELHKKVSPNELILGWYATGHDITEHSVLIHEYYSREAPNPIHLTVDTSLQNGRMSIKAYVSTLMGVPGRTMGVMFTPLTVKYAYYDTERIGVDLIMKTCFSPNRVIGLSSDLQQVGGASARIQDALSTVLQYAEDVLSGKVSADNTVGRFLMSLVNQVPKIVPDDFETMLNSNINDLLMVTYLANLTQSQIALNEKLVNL
# Chain of UniProt Q92905 (Q92905 whole entry, looked up): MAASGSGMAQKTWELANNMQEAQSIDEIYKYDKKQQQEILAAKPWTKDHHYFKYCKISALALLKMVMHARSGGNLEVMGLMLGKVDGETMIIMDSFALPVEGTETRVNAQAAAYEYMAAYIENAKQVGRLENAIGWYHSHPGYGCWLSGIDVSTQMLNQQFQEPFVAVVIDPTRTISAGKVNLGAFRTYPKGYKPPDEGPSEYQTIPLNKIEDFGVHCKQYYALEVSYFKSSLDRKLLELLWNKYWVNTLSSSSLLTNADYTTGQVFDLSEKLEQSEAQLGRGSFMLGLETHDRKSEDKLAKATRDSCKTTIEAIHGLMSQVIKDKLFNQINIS
row,Target,log2 ratio of Biotin-Ahx-Ub-VS probe labelling
1,YOD1 (UniProt Q5VVQ6),-0.225 (inactive)
2,USP12 (UniProt O75317),-0.0667 (inactive)
3,COPS5 (UniProt Q92905),-0.111 (inactive)
4,USP34 (UniProt Q70CQ2),0.721 (inactive)
5,USP9X (UniProt Q93008),0.0276 (inactive)
6,USP15 (UniProt Q9Y4E8),-0.281 (inactive)
7,USP8 (UniProt P40818),-0.261 (inactive)
8,OTUD7B (UniProt Q6GQQ9),-0.339 (inactive)
9,USP25 (UniProt Q9UHP3),-0.617 (inactive)
10,UniProt Q8TE49,-0.317 (inactive)
11,ALG13 (UniProt Q9NP73),0.259 (inactive)
12,USP7 (UniProt Q93009),-0.141 (inactive)
13,UniProt O00487,-0.033 (inactive)
14,PSMD7 (UniProt P51665),0.408 (inactive)
15,USP14 (UniProt P54578),-0.25 (inactive)
16,USP16 (UniProt Q9Y5T5),-0.133 (inactive)
17,UniProt Q5T2D3,-0.206 (inactive)
18,USP46 (UniProt P62068),-0.14 (inactive)
19,EIF3F (UniProt O00303),-0.172 (inactive)
20,PRPF8 (UniProt Q6P2Q9),0.045 (inactive)

# Same assay, conditions: compound concentration: 200uM; treatment time: 3 h
row,Target,log2 ratio of Biotin-Ahx-Ub-VS probe labelling
1,YOD1 (UniProt Q5VVQ6),0.00802 (inactive)
2,USP12 (UniProt O75317),-0.647 (inactive)
3,COPS5 (UniProt Q92905),-0.11 (inactive)
4,USP34 (UniProt Q70CQ2),-0.382 (inactive)
5,USP9X (UniProt Q93008),-0.109 (inactive)
6,USP15 (UniProt Q9Y4E8),-0.268 (inactive)
7,USP8 (UniProt P40818),-0.168 (inactive)
8,OTUD7B (UniProt Q6GQQ9),-0.552 (inactive)
9,USP25 (UniProt Q9UHP3),-2.11 (active)
10,UniProt Q8TE49,-0.54 (inactive)
11,ALG13 (UniProt Q9NP73),0.307 (inactive)
12,USP7 (UniProt Q93009),-0.201 (inactive)
13,UniProt O00487,-0.198 (inactive)
14,PSMD7 (UniProt P51665),0.631 (inactive)
15,USP14 (UniProt P54578),0.0716 (inactive)
16,USP16 (UniProt Q9Y5T5),-0.669 (inactive)
17,UniProt Q5T2D3,-0.203 (inactive)
18,USP46 (UniProt P62068),-0.548 (inactive)
19,EIF3F (UniProt O00303),0.14 (inactive)
20,PRPF8 (UniProt Q6P2Q9),-0.00376 (inactive)
